# Experiments:
# Type in all cases: functional
# Plasmodium falciparum [1] = experiment: GSK_TCMDC: Inhibition of Plasmodium falciparum 3D7 in whole red blood cells, using parasite LDH activity as an index of growth. Test compounds present at 2uM
# Plasmodium falciparum [2] = experiment: GSK_TCMDC: Inhibition of Plasmodium falciparum Dd2 in whole red blood cells, using parasite LDH activity as an index of growth. Test compounds present at 2uM
# HepG2 = experiment: GSK_TCMDC: Percent inhibition of human HepG2 cell line. Test compounds present at 10uM.
SMILES,Inhibition (Plasmodium falciparum [1]),Inhibition (Plasmodium falciparum [2]),Inhibition (HepG2)
COc1ccc2[nH]c(C(=O)Nc3ccc4[nH]c(-c5ccccc5)nc4c3)cc2c1.O=C(O)C(F)(F)F,96%,23%,51%
COc1ccc(CN2CCCC(C(=O)c3ccc(C(F)(F)F)cc3)C2)c(O)c1 (stereo not given),98%,88%,0%
Cl.N#Cc1ccc2c(c1)CCN(CCC1CCC(NC(=O)Nc3cnc4ccccc4c3)CC1)C2 (stereo not given),93%,9%,14%
CC[C@H]1CN(CCCC(=O)c2ccccc2)CC[C@H]1CCCc1ccnc2ccc(OC(=O)c3ccccc3)cc12.O=C(O)C(=O)O,83%,68%,28%
O=C(Nc1ccc([N+](=O)[O-])cc1)Nc1cc(C(F)(F)F)ccc1F,89%,46%,8%
Cc1nc2ccc(-c3nc4cc(N)ccc4[nH]3)cc2[nH]1,94%,80%,6%
CCOc1cc(C)ccc1NC1CCN(CCCCNC(=O)c2ccc(NC(=O)c3ccc(Cl)cc3)cc2)CC1,100%,70%,17%
FC(F)(F)c1ccc2[nH]c(-c3ccc(-c4ccc(CN5CCN(c6cnccn6)CC5)cc4)s3)nc2c1.O=C(O)C(F)(F)F,100%,99%,23%
CC1CC(NCCCNc2cc(=O)c3ccccc3[nH]2)c2c1cc(Cl)c(Cl)c2Cl (stereo not given),98%,70%,1%
COc1ccc2nccc(N3CCN(CCNCc4ccc5c(n4)NC(=O)CS5)CC3)c2c1.Cl,97%,23%,18%
